From PubChem BioAssay (NCATS) come the findings set out here.

The test system of assay [1] is Zika virus NS2B-NS3 protease (unlinked complex). Kind of assay: Primary screen GU Rhodamine qHTS for Zika virus inhibitors: Unlinked NS2B-NS3 protease assay (AID 1347159). Further: nearly all actives have a fitted effect of over 60% in size. In a few lines: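 Percent inhibition derives from the 15-min fluorescence change (ex 480, em 540 nm), normalized to no-enzyme and no-inhibitor wells. Reactions contained 25 nM NS2B-NS3 complex and 1.5 microM substrate in 10 mM Tris-HCl pH 8.0.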
A general note: qHTS replaces the single test concentration by a dilution series.

Assay [2] concerns Zika virus NS2B-NS3 protease (linked construct). Kind of assay: Primary screen NINDS Rhodamine qHTS for Zika virus inhibitors (AID 1347160). Further: nearly all actives have a fitted effect of over 55% in size. An outline of the steps:
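In 10 mM Tris-HCl pH 8.0 containing 0.01% Tween 20, linked NS2B-NS3 protease (25 nM final) is exposed to test compounds for 15 min. Cleavage of 1.5 microM Rhodamine110 substrate is tracked by fluorescence over 15 min.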

Results filed as inconclusive are left out. A number with no mark means an inactive call. Activity calls are given as the source filed them. The call rests on the fitted dose curve; in most records, active means well fitted inhibition curve with a large enough effect; inconclusive means small, poorly fitted or top-dose-only effect; inactive means no such curve, though single readings can be large or run the other way.
On the % scale 0 is the no-effect control and ±100 the full control effect; potency means the concentration at half of the fitted maximal effect.

As to `On1ncc(C2CCNCC2)c1-c1cccc(-c2ccccc2)c1`, the Potency entry in assay [1] and in assay [2] was “inactive” each time.
With `CC(=O)c1ccc(O[C@@H]2O[C@H](CO[C@@H]3OC[C@@H](O)[C@H](O)[C@H]3O)[C@@H](O)[C@H](O)[C@H]2O)cc1`, the Potency entry in assay [1] and in assay [2] was “inactive” throughout.
Take `C/C=C(\C)C(=O)OC1C2(O)CC3=C4CC(=O)OC(c5ccoc5)C4(C)CCC3C(C)(C2=O)C(C(OC(C)=O)C(=O)OC)C1(C)C` (stereo not drawn): the Potency result in assay [1] and in assay [2] was “inactive” in each case.
`COc1ccc(C2(O)c3ccccc3NC(=O)C2OC)cc1` (stereo not drawn): the Potency entry in assay [1] and in assay [2] was “inactive” in each case.
For the compound `CC1=C2C(=O)C=C(CO[C@@H]3O[C@H](CO)[C@@H](O)[C@H](O)[C@H]3O)[C@@H]2[C@H]2OC(=O)[C@H](C)[C@@H]2CC1`, the Potency entry in assay [1] and in assay [2] was “inactive” throughout.
As to `C/C(=C\CO)CC/C=C(\C)C(=O)O[C@@H]1O[C@H](CO)[C@@H](O)[C@H](O)[C@H]1O`, the Potency result in assay [1] and in assay [2] was “inactive” throughout.
As for `CN1CCN(C2=Nc3ccccc3Nc3ccc(O)cc32)CC1`, the Potency result in assay [1] and in assay [2] was “inactive” throughout.
`CCNC(=O)C1CC(F)(c2ccc(CN3CCCC3)c(F)c2)C1` (stereo not drawn): the Potency entry in assay [1] and in assay [2] was “inactive” throughout.
Turning to `C=C1CC23CC1CCC2C12OC(=O)C(C)(C(O)C(O)C1O)C2C3C(=O)O` (stereo not drawn), the Potency result in assay [1] and in assay [2] was “inactive” each time.
Turning to `C/C=C(\C)C(=O)OC1CC2C(CC=C3CC(OC4CC(OC)C(OC5CC(OC)C(OC6CC(OC)C(OC7CC(OC)C(OC8CC(OC)C(OC9OC(CO)C(O)C(O)C9O)C(C)O8)C(C)O7)C(C)O6)C(C)O5)C(C)O4)CCC32C)C2(O)CCC(C(C)=O)C12C` (stereo not drawn), in assay [1], the activity change, negative = inhibition was 20.8% [at 19.1 µM]. For the same compound, the Potency entry in assay [2] is “inactive”.
With `C[C@H]1/C=C/C=C/C=C/C=C/C=C/[C@@H](O)[C@H](C(=O)O)[C@H](O)C[C@H](O)CCC[C@H](O)C[C@H](O)C[C@H](O)[C@@H](C)C(=O)O[C@@H]1C`, the Potency result in assay [1] and in assay [2] was “inactive” throughout.
On to `CC(C)=C1C[C@@]2(C)C(=CC1=O)CC[C@@H](O)[C@@H]2C`, for which the Potency entry in assay [1] and in assay [2] was “inactive” throughout.
Turning to `COc1cc(O)cc(C)c1C(=O)OC1C(CO)OC(n2ccc(=O)[nH]c2=O)C1OC(C)=O` (stereo not drawn), the Potency result in assay [1] and in assay [2] was “inactive” each time.
Regarding `COc1cc(OC)cc(-c2ccc3c(-c4ccc(F)cc4)[nH]nc3n2)c1`, the Potency result in assay [1] and in assay [2] was “inactive” in each case.
With `Cn1cc(CCn2cnc(-c3cnn(C)c3)c2-c2ccc(C#N)cc2)cn1`, the Potency result in assay [1] and in assay [2] was “inactive” each time.
Regarding `CC(=O)NC1C(OC2CCC3(C)C(CCC4(C)C3CC=C3C5CC(C)(C)CCC5(C(=O)O)C(O)CC34C)C2(C)C)OC(CO)C(O)C1O` (stereo not drawn), the Potency entry in assay [1] and in assay [2] was “inactive” throughout.
With `COc1cc([C@H]2OC[C@](O)(Cc3ccc(O[C@@H]4O[C@H](CO)[C@@H](O)[C@H](O)[C@H]4O)c(OC)c3)[C@@H]2CO)ccc1O`, the Potency entry in assay [1] and in assay [2] was “inactive” in each case.
With `C/C=C(/C)C(=O)OC1C(OC(C)=O)C23C(O)OC4(CCC5C6(C)CCC(OC7OC(C(=O)O)C(O)C(OC8OC(CO)C(O)C(O)C8OC8OC(C)C(O)C(O)C8OC8OCC(O)C(O)C8O)C7OC7OC(CO)C(O)C(O)C7O)C(C)(C)C6CCC5(C)C4(C)CC2OC(C)=O)C3CC1(C)C` (stereo not drawn), the activity change, negative = inhibition in assay [1] is -1.79% [at 19.1 µM]. Further, the Potency entry in assay [2] was “inactive”.
`COc1cc(C(CO)C(OC2OC(CO)C(O)C(O)C2O)c2ccc(O)c(OC)c2)ccc1O` (stereo not drawn): the Potency entry in assay [1] and in assay [2] was “inactive” in each case.
For the compound `C=C1[C@H](OC(C)=O)[C@H]2[C@@H](OC(=O)c3ccccc3)[C@@H](C)C[C@]2(O)[C@@H](OC(C)=O)[C@H](C)/C=C/C(C)(C)C(=O)[C@H](OC(C)=O)[C@H]1OC(C)=O`, the Potency result in assay [1] and in assay [2] was “inactive” each time.
For `O=C(COCC(=O)N1CCN(C(c2ccccc2)c2ccccc2)CC1)Nc1ccc(Cl)cc1C(=O)O`, the Potency is 11.2 µM (active) in assay [1] and 12.6 µM (active) in assay [2].
In the case of `CC1=C(C)C(=O)OC(C(C)C2C(O)CC3C4C5OC5C5(O)CC(OC6OC(CO)C(OC7OC(C)C(O)C(O)C7O)C(O)C6O)CC(O)C5(C)C4CCC32C)C1` (stereo not drawn), the Potency entry in assay [1] and in assay [2] was “inactive” each time.
With `CN(C)CCC[C@]1(c2ccc(F)cc2)OCc2cc(C#N)ccc21`, the Potency result in assay [1] and in assay [2] was “inactive” each time.
Turning to `C=CC1(C)CC=C2C(CCC3C(C)(C(=O)O)CCCC23C)C1` (stereo not drawn), the Potency in assay [1] is 5.62 µM (active); in assay [2], 14.1 µM (active).
For `CC(=O)O[C@H]1[C@H](OC(=O)C(C)C)[C@]2(C)OC3(CC[C@]2(C)[C@H]2CCC[C@]4(CO4)[C@]12C)COC(=O)C3` (stereo partly drawn) the same measures were “inactive” and “inactive”.
On to `COc1ccc(N2CCN(CCCNC(=O)Cn3c(=O)c4cccn4c4c(C)ccnc43)CC2)cc1`, for which the Potency result in assay [1] and in assay [2] was “inactive” throughout.
Consider `CNc1nc(C)nc(N[C@H]2CCC[C@@H](C(=O)NCc3ccc(C#N)cc3C(F)(F)F)C2)n1`, for which the Potency result in assay [1] and in assay [2] was “inactive” in each case.
For the compound `O=C(/C=C/c1ccccc1)O[C@@H]1[C@@H](CO)O[C@@](CO)(O[C@H]2O[C@H](CO)[C@@H](O)[C@H](O)[C@H]2O)[C@H]1O`, the Potency entry in assay [1] and in assay [2] was “inactive” in each case.
Regarding `CN1C(=O)N(c2cc(Cl)cc(Cl)c2)C(=O)[C@@]1(C)Cc1ccc(Br)cc1`, the Potency result in assay [1] and in assay [2] was “inactive” throughout.
